Experiment in all cases: DAPPL (digital affinity profiling via proximity ligation, sequencing); 10 mM Tris-HCl pH 7.5, 50 mM NaCl, 1 mM DTT, 4% glycerol, room temperature, 30 min; GST-TFs on glutathione beads, 16-mer random dsDNA library, 0.1% formaldehyde crosslink after washing; high values mean tight binding
The target in assay [1] is T1, FLI1 (Homo sapiens, UniProt Q01543 1-452).
T1 sequence: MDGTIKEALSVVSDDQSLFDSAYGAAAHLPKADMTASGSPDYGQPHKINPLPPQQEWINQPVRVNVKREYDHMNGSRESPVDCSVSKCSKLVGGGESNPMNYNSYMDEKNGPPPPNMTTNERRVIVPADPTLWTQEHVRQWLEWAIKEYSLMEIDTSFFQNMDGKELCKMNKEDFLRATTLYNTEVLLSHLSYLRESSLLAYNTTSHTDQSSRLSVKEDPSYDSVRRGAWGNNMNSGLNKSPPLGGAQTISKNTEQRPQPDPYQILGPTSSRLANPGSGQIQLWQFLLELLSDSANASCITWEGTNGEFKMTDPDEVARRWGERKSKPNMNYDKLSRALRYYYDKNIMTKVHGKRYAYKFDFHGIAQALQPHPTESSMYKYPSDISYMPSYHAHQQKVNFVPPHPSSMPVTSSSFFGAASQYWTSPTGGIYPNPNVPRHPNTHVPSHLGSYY
The note with it: protein: recombinant; tags: N-terminal GST; dsDNA, one strand shown. Summed up: (§1)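 Human transcription factors fused to GST were expressed in yeast, captured on glutathione beads, given DNA barcodes and pooled with a GST-only negative control. Pools were incubated with 200 nmole of a 16-mer random double-stranded DNA library in Tris/NaCl/DTT/glycerol buffer at room temperature for 30 min. They were then washed, crosslinked with 0.1% formaldehyde, proximity-ligated (BsaI/T4 ligase, 1 h, 37 °C), PCR-amplified and sequenced on an Illumina NextSeq500. Binding signal is each 6-mer's read frequency for a factor divided by its frequency for the GST control.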

In assay [2] the target is T2, ELK1 (Homo sapiens, UniProt P19419 1-428).
T2 sequence: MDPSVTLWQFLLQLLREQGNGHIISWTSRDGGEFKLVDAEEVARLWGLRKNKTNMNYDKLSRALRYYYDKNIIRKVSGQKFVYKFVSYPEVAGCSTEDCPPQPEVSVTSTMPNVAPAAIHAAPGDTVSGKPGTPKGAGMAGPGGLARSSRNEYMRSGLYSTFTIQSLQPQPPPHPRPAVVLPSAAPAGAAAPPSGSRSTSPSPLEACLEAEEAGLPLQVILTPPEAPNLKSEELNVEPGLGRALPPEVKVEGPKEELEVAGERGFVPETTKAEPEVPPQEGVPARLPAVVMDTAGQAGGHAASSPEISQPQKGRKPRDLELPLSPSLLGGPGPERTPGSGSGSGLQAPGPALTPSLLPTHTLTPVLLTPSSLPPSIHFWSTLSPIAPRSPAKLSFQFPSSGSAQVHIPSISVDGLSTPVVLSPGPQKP
The note with it: protein: recombinant; tags: N-terminal GST; dsDNA, one strand shown. In outline: as §1

Assay [3] addresses T3, GABPA (Homo sapiens, UniProt Q06546 1-454).
T3 sequence: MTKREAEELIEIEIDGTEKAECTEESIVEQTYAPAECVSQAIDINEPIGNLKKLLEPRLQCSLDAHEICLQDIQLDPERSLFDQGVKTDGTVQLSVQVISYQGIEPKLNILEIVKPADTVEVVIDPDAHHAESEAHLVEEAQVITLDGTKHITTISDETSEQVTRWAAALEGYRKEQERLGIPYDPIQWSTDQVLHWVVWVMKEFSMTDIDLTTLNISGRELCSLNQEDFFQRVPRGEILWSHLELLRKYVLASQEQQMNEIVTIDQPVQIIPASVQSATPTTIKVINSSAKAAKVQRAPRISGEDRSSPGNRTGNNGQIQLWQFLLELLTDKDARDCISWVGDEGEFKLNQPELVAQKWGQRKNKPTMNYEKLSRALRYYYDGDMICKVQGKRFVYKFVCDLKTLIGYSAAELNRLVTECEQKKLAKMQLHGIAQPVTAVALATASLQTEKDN
Particulars: protein: recombinant; tags: N-terminal GST; dsDNA, one strand shown. Summed up:
as §1

Assay [4] has as its target T4, ERG (Homo sapiens, UniProt P11308 1-479).
T4 sequence: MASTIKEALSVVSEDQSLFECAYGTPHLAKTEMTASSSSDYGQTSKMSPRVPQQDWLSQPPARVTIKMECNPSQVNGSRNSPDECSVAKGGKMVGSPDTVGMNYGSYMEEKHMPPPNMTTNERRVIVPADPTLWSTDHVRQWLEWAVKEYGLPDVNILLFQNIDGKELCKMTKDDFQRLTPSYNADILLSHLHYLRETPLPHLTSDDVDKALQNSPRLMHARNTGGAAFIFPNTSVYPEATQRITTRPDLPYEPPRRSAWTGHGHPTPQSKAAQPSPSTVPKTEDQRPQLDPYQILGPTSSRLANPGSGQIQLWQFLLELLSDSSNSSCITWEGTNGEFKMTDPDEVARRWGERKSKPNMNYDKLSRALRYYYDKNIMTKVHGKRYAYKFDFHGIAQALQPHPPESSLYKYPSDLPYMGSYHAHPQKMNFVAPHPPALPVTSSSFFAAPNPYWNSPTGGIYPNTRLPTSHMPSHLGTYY
The note with it: protein: recombinant; tags: N-terminal GST; dsDNA, one strand shown. In outline: as §1

Assay [5] deals with ELF1 (Homo sapiens, UniProt P32519 1-619). The note with it: protein: recombinant; tags: N-terminal GST; dsDNA, one strand shown. In outline: as §1
Assay [6] addresses SPIB (Homo sapiens, UniProt Q01892 1-262). Particulars: protein: recombinant; tags: N-terminal GST; dsDNA, one strand shown. Summed up:
as §1

Assay [7] addresses HSF1 (Homo sapiens, UniProt Q00613 1-529). The note with it: protein: recombinant; tags: N-terminal GST; chain copies: 3; dsDNA, one strand shown. In outline:
as §1

Assay [8] addresses ELF4 (Homo sapiens, UniProt Q99607 1-663). Particulars: protein: recombinant; tags: N-terminal GST; dsDNA, one strand shown. In outline:
as §1

For assay [9], the target named is T5, ETV2 (Homo sapiens, UniProt O00321 1-342).
T5 sequence: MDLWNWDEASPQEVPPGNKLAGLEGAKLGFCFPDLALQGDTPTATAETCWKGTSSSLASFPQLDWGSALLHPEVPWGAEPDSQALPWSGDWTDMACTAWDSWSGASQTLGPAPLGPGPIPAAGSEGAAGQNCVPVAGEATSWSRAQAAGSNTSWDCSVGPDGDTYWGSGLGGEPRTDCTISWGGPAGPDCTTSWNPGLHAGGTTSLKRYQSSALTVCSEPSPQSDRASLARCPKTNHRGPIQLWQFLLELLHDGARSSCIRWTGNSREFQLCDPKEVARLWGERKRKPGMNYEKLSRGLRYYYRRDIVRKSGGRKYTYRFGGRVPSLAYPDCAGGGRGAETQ
The note with it: protein: recombinant; tags: N-terminal GST; dsDNA, one strand shown. Summed up:
as §1

Assay [10] concerns the target T6, ELF3 (Homo sapiens, UniProt P78545 1-371).
T6 sequence: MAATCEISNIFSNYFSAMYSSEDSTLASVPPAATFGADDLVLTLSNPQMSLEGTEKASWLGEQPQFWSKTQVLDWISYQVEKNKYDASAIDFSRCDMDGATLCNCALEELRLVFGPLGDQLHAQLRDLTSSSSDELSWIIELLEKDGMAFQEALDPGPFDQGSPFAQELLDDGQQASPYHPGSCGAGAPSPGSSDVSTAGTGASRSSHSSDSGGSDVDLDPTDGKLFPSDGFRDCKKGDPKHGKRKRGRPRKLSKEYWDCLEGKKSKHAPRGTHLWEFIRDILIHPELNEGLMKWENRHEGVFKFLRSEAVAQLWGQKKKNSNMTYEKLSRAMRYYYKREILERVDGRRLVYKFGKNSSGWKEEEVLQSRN
The note with it: protein: recombinant; tags: N-terminal GST; dsDNA, one strand shown. In outline: as §1

The target in assay [11] is ETV1 (Homo sapiens, UniProt P50549 1-477). The note with it: protein: recombinant; tags: N-terminal GST; dsDNA, one strand shown. In outline: as §1
Assay [12] deals with T7, ETV3L (Homo sapiens, UniProt Q6ZN32 1-361).
T7 sequence: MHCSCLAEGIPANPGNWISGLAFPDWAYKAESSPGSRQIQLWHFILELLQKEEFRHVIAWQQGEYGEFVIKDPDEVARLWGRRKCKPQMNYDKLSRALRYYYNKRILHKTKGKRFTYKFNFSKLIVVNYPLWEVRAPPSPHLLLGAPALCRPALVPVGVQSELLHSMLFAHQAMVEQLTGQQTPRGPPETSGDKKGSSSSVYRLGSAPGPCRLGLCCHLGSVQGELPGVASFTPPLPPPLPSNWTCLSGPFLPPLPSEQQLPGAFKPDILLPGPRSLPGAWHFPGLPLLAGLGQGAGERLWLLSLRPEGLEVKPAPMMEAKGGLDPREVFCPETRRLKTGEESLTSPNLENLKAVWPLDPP
The note with it: protein: recombinant; tags: N-terminal GST; dsDNA, one strand shown. Summed up:
as §1

The target of assay [13] is T8, ETV7 (Homo sapiens, UniProt Q9Y603 1-341).
T8 sequence: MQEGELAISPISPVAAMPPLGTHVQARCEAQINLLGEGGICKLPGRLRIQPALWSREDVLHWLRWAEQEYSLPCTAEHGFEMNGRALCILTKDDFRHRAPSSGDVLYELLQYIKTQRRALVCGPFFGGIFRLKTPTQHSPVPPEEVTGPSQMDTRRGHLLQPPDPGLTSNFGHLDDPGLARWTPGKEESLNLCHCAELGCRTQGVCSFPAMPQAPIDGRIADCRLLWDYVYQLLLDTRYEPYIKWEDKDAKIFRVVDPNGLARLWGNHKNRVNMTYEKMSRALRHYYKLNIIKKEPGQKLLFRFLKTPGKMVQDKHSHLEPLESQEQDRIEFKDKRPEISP
The note with it: protein: recombinant; tags: N-terminal GST; dsDNA, one strand shown. Summed up: as §1

Assay [14] addresses T9, ETV3 (Homo sapiens, UniProt P41162-2 1-143).
T9 sequence: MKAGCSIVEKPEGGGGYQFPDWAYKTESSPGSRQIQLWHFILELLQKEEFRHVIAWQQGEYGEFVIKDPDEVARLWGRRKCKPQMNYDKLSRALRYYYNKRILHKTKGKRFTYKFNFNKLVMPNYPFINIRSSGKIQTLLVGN
Particulars: protein: recombinant; tags: N-terminal GST; dsDNA, one strand shown. In outline: as §1

The target in assay [15] is ETV6 (Homo sapiens, UniProt P41212 1-452). Particulars: protein: recombinant; tags: N-terminal GST; dsDNA, one strand shown. Summed up: as §1

This note sets out measurements from PMC7862700, “An all-to-all approach to the identification of sequence-specific readers for epigenetic DNA modifications on cytosine”.

Sequence of ETV6 (P41212 whole entry): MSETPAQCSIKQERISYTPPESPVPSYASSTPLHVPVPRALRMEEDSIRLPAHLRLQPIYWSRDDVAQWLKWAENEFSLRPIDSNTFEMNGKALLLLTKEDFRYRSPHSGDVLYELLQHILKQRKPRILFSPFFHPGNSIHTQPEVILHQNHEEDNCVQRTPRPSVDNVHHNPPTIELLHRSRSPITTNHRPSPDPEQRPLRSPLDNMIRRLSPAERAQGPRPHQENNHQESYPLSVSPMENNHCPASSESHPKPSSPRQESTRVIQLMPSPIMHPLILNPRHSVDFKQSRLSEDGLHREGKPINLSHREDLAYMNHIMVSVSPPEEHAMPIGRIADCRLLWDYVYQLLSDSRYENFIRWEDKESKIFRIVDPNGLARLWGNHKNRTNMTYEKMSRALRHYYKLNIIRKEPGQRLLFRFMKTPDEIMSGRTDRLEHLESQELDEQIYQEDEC
Sequence of ELF4 (Q99607 whole entry): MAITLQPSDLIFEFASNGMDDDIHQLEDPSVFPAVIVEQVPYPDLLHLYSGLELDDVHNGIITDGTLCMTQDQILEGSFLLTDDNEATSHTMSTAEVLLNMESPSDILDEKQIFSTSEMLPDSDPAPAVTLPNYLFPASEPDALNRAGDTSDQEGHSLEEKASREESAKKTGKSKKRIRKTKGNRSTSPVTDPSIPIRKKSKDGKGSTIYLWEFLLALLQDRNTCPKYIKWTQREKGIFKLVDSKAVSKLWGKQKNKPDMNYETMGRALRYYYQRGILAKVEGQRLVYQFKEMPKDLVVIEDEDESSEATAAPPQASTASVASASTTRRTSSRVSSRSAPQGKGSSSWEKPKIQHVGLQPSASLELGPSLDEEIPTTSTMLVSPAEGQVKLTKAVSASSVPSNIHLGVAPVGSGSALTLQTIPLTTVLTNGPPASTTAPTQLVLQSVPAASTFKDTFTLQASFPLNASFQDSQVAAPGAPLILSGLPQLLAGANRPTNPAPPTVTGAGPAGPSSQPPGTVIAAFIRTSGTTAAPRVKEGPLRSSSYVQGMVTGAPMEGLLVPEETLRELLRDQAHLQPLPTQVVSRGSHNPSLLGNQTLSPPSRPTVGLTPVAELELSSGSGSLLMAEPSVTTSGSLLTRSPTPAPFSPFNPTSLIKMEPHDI
Sequence of HSF1 (Q00613 whole entry): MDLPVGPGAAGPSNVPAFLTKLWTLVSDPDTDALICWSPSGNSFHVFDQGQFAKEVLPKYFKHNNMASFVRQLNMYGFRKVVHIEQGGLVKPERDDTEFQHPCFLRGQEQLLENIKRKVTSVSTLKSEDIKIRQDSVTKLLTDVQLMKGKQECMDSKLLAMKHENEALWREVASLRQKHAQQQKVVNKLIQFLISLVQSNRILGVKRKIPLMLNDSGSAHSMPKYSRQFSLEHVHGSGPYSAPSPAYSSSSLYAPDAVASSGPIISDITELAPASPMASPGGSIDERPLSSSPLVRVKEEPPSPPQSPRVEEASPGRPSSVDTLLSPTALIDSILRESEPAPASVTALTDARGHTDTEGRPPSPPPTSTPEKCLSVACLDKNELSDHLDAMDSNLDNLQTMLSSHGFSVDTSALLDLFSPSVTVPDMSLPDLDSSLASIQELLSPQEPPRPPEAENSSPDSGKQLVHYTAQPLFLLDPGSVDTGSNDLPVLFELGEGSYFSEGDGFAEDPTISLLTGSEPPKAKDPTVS
Sequence of ELF1 (P32519 whole entry): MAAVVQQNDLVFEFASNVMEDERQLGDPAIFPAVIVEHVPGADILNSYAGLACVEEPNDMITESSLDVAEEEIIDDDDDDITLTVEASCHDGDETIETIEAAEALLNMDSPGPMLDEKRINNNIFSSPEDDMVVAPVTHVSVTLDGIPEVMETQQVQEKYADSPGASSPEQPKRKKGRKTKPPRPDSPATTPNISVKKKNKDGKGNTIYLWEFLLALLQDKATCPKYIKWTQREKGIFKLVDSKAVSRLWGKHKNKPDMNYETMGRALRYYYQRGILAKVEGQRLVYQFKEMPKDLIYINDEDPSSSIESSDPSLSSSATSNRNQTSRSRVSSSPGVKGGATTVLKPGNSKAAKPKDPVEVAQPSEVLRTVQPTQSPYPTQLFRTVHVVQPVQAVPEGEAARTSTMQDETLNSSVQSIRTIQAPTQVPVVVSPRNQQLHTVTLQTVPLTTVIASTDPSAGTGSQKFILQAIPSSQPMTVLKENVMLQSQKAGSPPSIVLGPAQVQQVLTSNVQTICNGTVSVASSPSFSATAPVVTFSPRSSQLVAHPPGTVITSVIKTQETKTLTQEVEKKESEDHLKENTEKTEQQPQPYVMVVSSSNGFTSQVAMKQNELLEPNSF
Sequence of SPIB (Q01892 whole entry): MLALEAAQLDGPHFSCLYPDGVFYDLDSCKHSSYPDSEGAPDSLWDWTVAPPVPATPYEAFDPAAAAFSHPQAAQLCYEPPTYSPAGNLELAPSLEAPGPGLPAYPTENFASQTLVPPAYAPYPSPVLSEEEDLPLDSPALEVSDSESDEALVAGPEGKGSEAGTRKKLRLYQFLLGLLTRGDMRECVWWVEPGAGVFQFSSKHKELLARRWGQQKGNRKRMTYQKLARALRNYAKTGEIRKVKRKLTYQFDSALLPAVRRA
Sequence of ETV1 (P50549 whole entry): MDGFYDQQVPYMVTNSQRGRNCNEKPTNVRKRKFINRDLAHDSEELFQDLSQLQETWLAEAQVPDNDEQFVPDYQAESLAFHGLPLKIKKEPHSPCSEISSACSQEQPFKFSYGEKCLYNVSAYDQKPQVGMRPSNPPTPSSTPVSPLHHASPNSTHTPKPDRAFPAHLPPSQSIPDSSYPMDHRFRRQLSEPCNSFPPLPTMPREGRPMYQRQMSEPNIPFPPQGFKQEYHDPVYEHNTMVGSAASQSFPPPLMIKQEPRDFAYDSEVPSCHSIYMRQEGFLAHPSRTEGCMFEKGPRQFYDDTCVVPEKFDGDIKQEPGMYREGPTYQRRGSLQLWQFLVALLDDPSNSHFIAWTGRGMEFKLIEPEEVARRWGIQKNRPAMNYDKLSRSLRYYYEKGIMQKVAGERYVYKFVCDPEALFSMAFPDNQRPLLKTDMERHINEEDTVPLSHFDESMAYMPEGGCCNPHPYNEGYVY

On to TCAGAT, for which the binding signal in [1] was 1.01 fold enrichment (6-mer frequency, TF over GST control); in assay [2] it was 1.05 fold enrichment (6-mer frequency, TF over GST control); in [3] it was 1.03 fold enrichment (6-mer frequency, TF over GST control); in assay [4] it was 1.06 fold enrichment (6-mer frequency, TF over GST control); in [5] it was 1.04 fold enrichment (6-mer frequency, TF over GST control); in assay [6], 1.02 fold enrichment (6-mer frequency, TF over GST control). For the same sequence, the binding signal was 1.21 fold enrichment (6-mer frequency, TF over GST control) in [7]; 1.02 fold enrichment (6-mer frequency, TF over GST control) in assay [8]; 1.08 fold enrichment (6-mer frequency, TF over GST control) in assay [9]; 1.08 fold enrichment (6-mer frequency, TF over GST control) in assay [10]; 1.05 fold enrichment (6-mer frequency, TF over GST control) in assay [11]; 1 fold enrichment (6-mer frequency, TF over GST control) in [12]. The binding signal was 1.03 fold enrichment (6-mer frequency, TF over GST control) in [13]; 1.02 fold enrichment (6-mer frequency, TF over GST control) in [14]; 1.08 fold enrichment (6-mer frequency, TF over GST control) in [15].
